Among the data in PubChem BioAssay AID651636 (Sanford-Burnham Center for Chemical Genomics, 2012) are inhibition values, retold here.

Out of some 360,000 compounds screened, about 3,000 (0.83%) were called active. The entries come from a sample that favours actives as a whole. A number with no mark means an inactive call. Rule as the data show it: active = inhibition above about 38%; inactive = the rest.

The target in this assay is G-protein coupled receptor 183 (Homo sapiens) (UniProt P32249). Nature of the assay: blockers of oxysterol-driven EBI2 arrestin signaling – cell-based, luminescence, 7a,25-OHC stimulation, uHTS, primary screen (AID 651636).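 Also: enzyme fragment complementation signal reports receptor beta-arrestin coupling in cells; 0% = agonist plus DMSO wells and 100% = wells without agonist.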 To be noted: EBI2 beta-arrestin recruitment, 7a,25-OHC stimulated, at 5 µM, stronger effect = higher value.
Sequence of G-protein coupled receptor 183 (Homo sapiens) (P32249 whole entry, looked up, the tested form may be a part): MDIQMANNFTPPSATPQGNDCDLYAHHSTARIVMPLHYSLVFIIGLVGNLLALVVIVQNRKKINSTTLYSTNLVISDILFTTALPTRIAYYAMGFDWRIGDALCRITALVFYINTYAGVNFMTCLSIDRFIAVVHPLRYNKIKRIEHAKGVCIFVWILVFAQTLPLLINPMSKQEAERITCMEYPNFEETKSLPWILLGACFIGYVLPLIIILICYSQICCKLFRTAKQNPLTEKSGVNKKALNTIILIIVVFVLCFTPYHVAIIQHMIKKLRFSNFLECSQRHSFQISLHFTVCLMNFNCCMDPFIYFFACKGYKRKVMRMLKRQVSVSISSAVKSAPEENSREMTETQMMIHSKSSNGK
As for `CCC(c1nnc(SCC(=O)NNC(=O)c2ccccc2)n1Cc1ccccc1)N(C)C` (stereo not drawn), the inhibition is 72.7% (active).

For the compound `Cc1ccc(-n2c(CNc3ccc(F)cc3)nnc2SCC(=O)N2CCOCC2)cc1`, the inhibition was 7.68%.

For `CCOC(=O)[C@]12CCCC=C1N(Cc1cccc3ccccc13)C(=O)[C@H](CC(=O)NCC13CC4CC(CC(C4)C1)C3)C2`, the inhibition is 16.6%.

Take `Cc1cs/c(=N\N=C\c2ccc(O)cc2)n1Cc1ccco1`: the inhibition was 50.6% (active).

For the compound `COC(=O)CC(=O)N1CCN(c2ccc(Cl)c(Cl)c2)CC1`, the inhibition was -5.75%.

Regarding `NC(=O)C1(N2CCCCC2)CCN(C(=O)c2ccc(C#Cc3ccccc3)o2)CC1`, the inhibition is -2.84%.

In the case of `O=C(NCCNc1ccc([N+](=O)[O-])cc1)c1cccc2c(Br)cccc12`, the inhibition was 44.2% (active).

In the case of `Cc1c(NC(=O)C(C)OC(=O)c2cc3c4ccccc4n(C)c3s2)c(=O)n(-c2ccccc2)n1C` (stereo not drawn), the inhibition is -12.7%.

As for `Cc1ccc(S(=O)(=O)N2CCN(C(=O)COC(=O)c3c(C)cc(C)cc3C)CC2)c(C)c1`, the inhibition is 3.87%.

`O=C(C1CCN(S(=O)(=O)c2cnc[nH]2)CC1)N1CCN(Cc2ccc3c(c2)OCO3)CC1`: the inhibition was -0.0388%.

`COc1ccccc1-c1cc2nc(NCc3cccc(Cl)c3)ccn2n1`: the inhibition is 4.55%.

Turning to `COc1ccc(OC)c(/C=C/C(=O)c2ccc3c(c2)OCO3)c1`, the inhibition was 8.22%.

Consider `CC(=O)N1CCN(CC(c2ccccc2)c2ccccc2)CC1`, for which the inhibition is -1.32%.

Consider `COc1ccc(CCNC(=O)CN(c2ccccc2)S(=O)(=O)c2ccccc2)cc1`, for which the inhibition was -2.04%.

As to `O=C(C(c1ccccc1)c1ccccc1)N1CCN(CC(O)COc2ccccc2)CC1` (stereo not drawn), the inhibition is 53.5% (active).

For the compound `C=CC[C@H](CC(=O)N(CCO)Cc1ccccc1)C(=O)N[C@@H](COC(=O)[C@@H](CC=C)Cc1ccc(F)cc1)Cc1ccccc1`, the inhibition is 27%.

Turning to `CS(=O)(=O)N1CCc2nc(-c3ccccc3)sc2C1`, the inhibition is 1.2%.

For `C=CCOc1ccc(/C=C/C(=O)OCC(=O)NC2CCCCCC2)cc1`, the inhibition is 0.205%.

Take `O=C(/C=C/c1ccc(OCc2c(F)cccc2Cl)cc1)N1CCOCC1`: the inhibition is 7.94%.

With `Cc1coc2c(O)cc3c(c12)OC1(N2CCCCC2)C(=O)NCCCC31` (stereo not drawn), the inhibition was 9.31%.

On to `Cc1cccc(NC(=O)CN2CCCN(S(=O)(=O)c3ccc(Br)s3)CC2)c1`, for which the inhibition is 3.9%.

Regarding `CN(C)C(=O)c1cccc(-c2cnc3sc(NCc4ccc5c(c4)OCO5)nn23)c1`, the inhibition was -1.54%.

Turning to `O=C(NCc1ccc(Cl)cc1)c1cc2c(nc3sccn32)s1`, the inhibition is 12.5%.

Regarding `O=C(NCCc1ccccc1)Oc1ccc(Cl)cc1`, the inhibition was -9.27%.

Turning to `Cc1cccc(N=C2SC(C)CN2C(=O)CN2C(=O)NC3(CCCC3)C2=O)c1` (stereo not drawn), the inhibition was 8.85%.

Regarding `CCCn1c(NC(=O)C23CC4CC(CC(O)(C4)C2)C3)nc2ccccc21`, the inhibition was -9.2%.

With `CCOC(=O)N1CCN(C(=O)COc2ccc(Cl)cc2C)CC1`, the inhibition was 63.5% (active).

With `COc1ccc(C(=O)/C=C/c2ccc(OC3CSC3)cc2)cc1`, the inhibition is 60.1% (active).

Turning to `CCN(CCCNC(=O)CSc1cc(=O)n(C)c2cc(Cl)ccc12)Cc1ccccc1`, the inhibition was 8.14%.

In the case of `CCOC(=O)c1nn(-c2cccc(C)c2)cc1C(=O)c1ccccc1`, the inhibition was 11%.

On to `CCn1c(C)c(C)c2cc(C(=O)N3CCN(c4cccc(C)c4C)CC3)ccc21`, for which the inhibition was 15.1%.

As to `CCc1ccc[n+](-c2nc([O-])sc2C=O)c1`, the inhibition was 7.04%.

Consider `COc1ccc(Br)cc1CN(C)C(=O)C1CC(=O)N(C2CCCC2)C1` (stereo not drawn), for which the inhibition was 7.14%.

In the case of `CCCCOCCCNC(=O)C[C@@H]1C[C@@]2(C(=O)OC)CCCCC=C2N(CCC2=CCCCC2)C1=O`, the inhibition is 3.92%.

Take `CCc1nc2ccc(C(=O)N3CCN(c4cccc(Cl)c4)CC3)cc2nc1CC`: the inhibition was -4.92%.

Regarding `Cn1c(NC(=O)c2ccco2)c(-c2ccccc2Cl)c(=O)c2ccccc21`, the inhibition is 2.45%.

As for `COc1ccccc1N1CCN(C(=O)c2cc(-c3ccc(Br)cc3)on2)CC1`, the inhibition is 50% (active).

On to `Cc1ccc(C(=O)O)cc1S(=O)(=O)NCC1CCCO1` (stereo not drawn), for which the inhibition was -0.989%.

Turning to `Nc1[nH][nH]c(=O)c1N=Nc1ccc2c(c1)OCO2`, the inhibition was -4.76%.

As to `COc1ccccc1CC1(C)C(=O)Nc2ccc(OC(F)(F)F)cc21` (stereo not drawn), the inhibition is 3.59%.

On to `CCCCC/C=C/C1=CC(=O)C[C@H](c2ccc(Cl)cc2)C1`, for which the inhibition was 4.95%.

On to `O=S(=O)(c1cccc(C(F)(F)F)c1)N1CCN(c2cnccn2)CC1`, for which the inhibition was -1.02%.

In the case of `CC(C)[C@H](NC(=O)c1ccc(F)cc1)C(=O)OCC(=O)NC(=O)c1cccn1C`, the inhibition was -1.33%.

Take `O=C(CSc1nc(C2CC2)nc2ccccc12)Nc1cccc(O)c1`: the inhibition was -2.33%.

In the case of `Fc1ccc(N2CCN(Cc3cnc(Oc4ccc(Br)cc4)s3)CC2)cc1`, the inhibition is 46.4% (active).

Consider `CC(Sc1ccccc1F)C(=O)Nc1cccc(S(=O)(=O)N2CCOCC2)c1` (stereo not drawn), for which the inhibition is 7.64%.

On to `CC(Oc1ccc(Cl)cc1)C(=O)Nc1ncccn1` (stereo not drawn), for which the inhibition is -3.28%.

Take `COc1ccc(N2CCN(C(c3cc4ccc(C)cc4[nH]c3=O)c3nnnn3C3CCCC3)CC2)cc1` (stereo not drawn): the inhibition was 2.46%.

With `Cc1ccc2oc(=O)c3cnn(CC(=O)N(Cc4ccco4)C4CCCCC4)c3c2c1`, the inhibition was 86.2% (active).

For the compound `CC(C)Cc1ccc(-c2cc3nc(NCc4cccc(Cl)c4)ccn3n2)cc1`, the inhibition is 47.4% (active).

For `Nc1nc(SCC(=O)N2CCN(S(=O)(=O)c3ccc(Cl)cc3)CC2)n[nH]1`, the inhibition is -6.16%.

Take `COc1ccc2c(c1)C(=O)Nc1cc(Cl)ccc1N2`: the inhibition was 10.9%.

On to `Oc1c(CN2CCN(c3ccc(F)cc3)CC2)cc(Cl)c2cccnc12`, for which the inhibition was 54.1% (active).

For `COc1ccc(N(CC(=O)Nc2cc(OC)ccc2OC)S(=O)(=O)c2c(C)noc2C)cc1`, the inhibition was 65.5% (active).

On to `Cc1nc2ccc(C(=O)N3CCN(c4ccccc4)CC3)cc2s1`, for which the inhibition is 65.3% (active).

Turning to `CC(C)(C)OC(=O)C[C@@H]1C/C=C\C[C@@H](CC(=O)N[C@@H](CO)Cc2ccccc2)C(=O)N2CCC[C@H]2COC1=O`, the inhibition was 1.7%.

`CC1CN(C2CCN(C(=O)COc3ccccc3)CC2)CC(C)O1` (stereo not drawn): the inhibition was -0.0245%.

For `COc1cc(NC(=O)COC(=O)CSc2ccc3ccccc3c2)c(C)cc1[N+](=O)[O-]`, the inhibition was -6.04%.
